# Reference: PubChem BioAssay
# pEC50: −log10 of the molar value. Values joined by “and” are separate entries in the source; they are usually repeats but may differ in a detail not shown here. Identical values can stand only once. Results filed as inconclusive are left out. For part of these data: Entries with a potency or affinity are not part of this list. Active and inactive are the calls of the source. Unless noted, no stated cut-off is given here; in the data, active means parasite load remaining mostly below about 12% (no sharp cut-off); inactive means mostly above about 10%.
# Key:
# [1] = blockers of polyQ-driven CASP3 activation – cell-based (AID 1583); details: polyglutamine-induced caspase-3 activation, cell assay; stronger effect = higher value;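 tested at 10 µM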
# [2] = yeast 75Q aggregation reduction – 75Q-TubU reporter (AID 1593); details: Yeast 75Q polyglutamine aggregation reporter
# [3] = glutamate excitotoxicity neuroprotectants – cell-based, TUNEL DNA degradation staining, MNGlu (AID 1594; call rule not given here); details: motor neurons, glutamate-induced death, at 1 µM, stronger effect = higher value
# [4] = restoration of touch response, mutant HTT neurons – whole organism, C. elegans mechanosensory neurons, N-terminal huntingtin (AID 1599); details: C. elegans polyQ-huntingtin mechanosensory neurons, stronger effect = higher value
# [5] = blockers of cytochrome c efflux from mitochondria – biochemical, purified mitochondria (AID 1603); details: stronger effect = lower value;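 further: mouse liver mitochondria challenged with calcium chloride; signal normalized to the plate average as 100%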
# [6] = polyglutamine aggregate formation blockers (AID 1604); details: polyglutamine-induced protein aggregation inhibition assay; stronger effect = higher value; tested at 2.5 µM
# [7] = glutamate transport activators, MN-1 cells, MN-1 cell line (AID 1612); details: MN-1 motor neuron cells, stronger effect = higher value;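 further: tested at 1 µM final; 0% = mean of DMSO vehicle wells on each plate; positive means more glutamate uptake than control and negative means less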
# [8] = GFP-Q80 aggregate reduction, neuronal-like cells, cell-based, NGF-treated PC12, GFPQ80 (AID 1614); details: PC12 NGF-treated GFP-polyQ80 inclusion reduction;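 further: lower means fewer inclusions and 0 means no inclusions at all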
# [9] = 75Q-TubH aggregate inhibition, S. cerevisiae, yeast (AID 1616); details: S. cerevisiae 75Q-TubH polyglutamine aggregation suppression; stronger effect = higher value
# [10] = P. berghei load reduction in hepatocytes – cell-based, HepG2, luciferase luminescence, HepG2 viability, primary screen (AID 624349);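 further: 100% = mean of DMSO negative control wells on the same plate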; details: P. berghei liver stage in HepG2, luciferase luminescence, concentration not given here; parasite load remaining: stronger effect = lower value; viability: measured here: HepG2 viability without parasites
# [11] = EMT-state selective cytotoxicity in co-culture – imaging, PC-3E GFP, TEM4-18 mCherry, primary screen (AID 1345086;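 active means compounds killing one labelled cell type while sparing the other, by normalised counts and ratio limits, not self-fluorescent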;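 on all read-outs here: cells exposed to compound for 72 h before imaging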;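 on red/green cell ratio (normalised): normalised mesenchymal count divided by normalised epithelial count so high means epithelial killing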); details: PC-3E GFP / TEM4-18 mCherry co-culture, imaging cell counts, at 1 µM; for red/green cell ratio (normalised): actives lie on both sides, counts scaled to control wells, 1 = unselective
# [12] = viability loss with induced miR-34 in A549 – imaging, A549 dox-inducible miR-34, nuclei and caspase counts, primary screen (AID 1347080;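 active means compounds whose cell count with miR-34 switched on is under 0.7 times the count with it off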); details: A549 miR-34 inducible, Hoechst nuclei count, 48 h
# [13] = molecular target: NAD(+) hydrolase SARM1 (Homo sapiens) (UniProt Q6SZW1); assay: blocking NAD cleavage by SARM1 SAM-TIR – cell lysate, NAD-Glo luminescence (AID 1508614;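 active means compound whose remaining NAD level is above about 45 nM, limit read from the data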); details: SAM-TIR HEK293T lysate NADase, at 1 µM, stronger effect = higher value
# [14] = molecular target: Mitogen-activated protein kinase 7 (Homo sapiens) (UniProt Q13164); assay: Gal4-ERK5 driven luciferase induction – cell-based, HTS, primary screen (AID 1508626;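 active means luciferase signal above three times the same-plate solvent-only control wells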;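 further: luciferase driven by Gal4-ERK5 fusion binding five Gal4 sites before minimal TATA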); details: HeLa Gal4-ERK5 transactivation, 18 h, at 5 µM, stronger effect = higher value
# [15] = blockers of biotin-polyQ monomer incorporation into aggregates – biochemical, solid-phase synthetic aggregates, QA3 (AID 1585; call rule not given here); details: polyQ aggregate elongation; EC50: measured here: elongation inhibition potency; inhibition: at 100 µM, stronger effect = higher value
# [16] = galactose survival enhancers in mitochondrial complex I cybrids – cell-based, galactose medium, ATP luminescence, primary screen (AID 1645843;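 active means z-score of at least 1.8 in each of two replicates, scored against plate mean and spread of sample wells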;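 further: positive z means more ATP and so rescue of galactose-driven cybrid death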); details: complex I mutant cybrid cells, 72 h, stronger effect = higher value
# [17] = rescue of PC12 cells from polyQ htt toxicity – LDH release (AID 1610); details: PC12 mutant huntingtin toxicity, final LDH at 4 uM, stronger effect = lower value
# [18] = test system: Hepatitis C virus NS3 helicase; assay: blockers of NS3h binding to ssDNA – biochemical, fluorescence polarization, LOPAC1280 library, primary screen (AID 687035; in the data active means inhibition above about 37%); details: Purified HCV NS3 helicase, Cy5-dT15 ssDNA binding fluorescence polarization; stronger effect = higher value; concentration not given here
# [19] = compounds altering Cy5-DNA-NS3h complex signal – biochemical, LOPAC1280, artefact control for HCV NS3 helicase inhibitor project (AID 687037; call rule not given here); details: Cy5-DNA-NS3h complex fluorescence interference counterscreen
# [20] = measured here: epithelial PC-3E GFP cell survival
# [21] = measured here: mesenchymal TEM4-18 mCherry cell survival
# [22] = stronger effect = lower value, cell number ratio, induced over uninduced
# [23] = measured here: relative caspase fold change +Dox/-Dox
# [24] = measured here: total cells with miR-34 induction, stronger effect = lower value
# [25] = measured here: total cells without miR-34 induction
# Sequence of Mitogen-activated protein kinase 7 (Homo sapiens) (Q13164 whole entry, looked up, the tested form may be a part): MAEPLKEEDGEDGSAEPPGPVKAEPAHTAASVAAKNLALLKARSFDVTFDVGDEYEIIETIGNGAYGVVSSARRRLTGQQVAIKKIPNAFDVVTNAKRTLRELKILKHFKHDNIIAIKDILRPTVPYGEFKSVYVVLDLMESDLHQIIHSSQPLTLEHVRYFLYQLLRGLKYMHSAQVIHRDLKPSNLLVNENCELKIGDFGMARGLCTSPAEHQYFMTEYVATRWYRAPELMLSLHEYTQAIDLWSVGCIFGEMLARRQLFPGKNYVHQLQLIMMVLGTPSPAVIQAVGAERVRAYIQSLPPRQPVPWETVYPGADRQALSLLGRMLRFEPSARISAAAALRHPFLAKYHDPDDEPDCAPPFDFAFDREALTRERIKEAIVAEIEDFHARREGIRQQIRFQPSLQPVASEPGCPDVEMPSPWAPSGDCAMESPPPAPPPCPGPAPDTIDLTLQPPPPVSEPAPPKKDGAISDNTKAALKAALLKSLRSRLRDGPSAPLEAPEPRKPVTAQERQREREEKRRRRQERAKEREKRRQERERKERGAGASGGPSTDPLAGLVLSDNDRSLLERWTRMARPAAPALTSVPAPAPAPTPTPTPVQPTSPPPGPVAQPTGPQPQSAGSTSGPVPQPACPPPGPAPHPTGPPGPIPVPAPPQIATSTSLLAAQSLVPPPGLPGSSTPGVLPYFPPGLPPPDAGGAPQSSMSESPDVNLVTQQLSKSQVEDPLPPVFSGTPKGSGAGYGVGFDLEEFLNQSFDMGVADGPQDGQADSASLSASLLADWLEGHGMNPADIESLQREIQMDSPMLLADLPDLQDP
# Sequence of NAD(+) hydrolase SARM1 (Homo sapiens) (Q6SZW1 whole entry, looked up, the tested form may be a part): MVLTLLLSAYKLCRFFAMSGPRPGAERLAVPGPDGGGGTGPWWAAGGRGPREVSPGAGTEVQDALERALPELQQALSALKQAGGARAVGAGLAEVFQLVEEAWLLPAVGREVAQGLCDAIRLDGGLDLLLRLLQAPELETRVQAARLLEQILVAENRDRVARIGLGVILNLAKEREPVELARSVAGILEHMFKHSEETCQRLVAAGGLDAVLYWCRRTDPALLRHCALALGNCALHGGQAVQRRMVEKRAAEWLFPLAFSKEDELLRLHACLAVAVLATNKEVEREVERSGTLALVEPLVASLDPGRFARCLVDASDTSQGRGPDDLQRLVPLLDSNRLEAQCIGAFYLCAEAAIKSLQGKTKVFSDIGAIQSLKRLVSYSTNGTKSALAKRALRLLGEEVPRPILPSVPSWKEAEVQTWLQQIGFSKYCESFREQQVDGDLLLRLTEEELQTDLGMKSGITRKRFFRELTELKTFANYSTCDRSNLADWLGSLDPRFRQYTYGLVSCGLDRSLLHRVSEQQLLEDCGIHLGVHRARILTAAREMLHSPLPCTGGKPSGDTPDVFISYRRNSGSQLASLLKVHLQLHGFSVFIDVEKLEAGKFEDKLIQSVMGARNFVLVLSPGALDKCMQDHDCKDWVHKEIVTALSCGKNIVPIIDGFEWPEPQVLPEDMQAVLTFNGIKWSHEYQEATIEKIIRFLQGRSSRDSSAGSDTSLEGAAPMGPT
smiles,measurement,setting,value
CC(C)[C@@H]1CC[C@@H](C)C[C@H]1O,inhibition,[1],18.8%
same,score,[2],1.2
same,protection,[3],54% (active)
same,rescue above control,[4],5.72
same,cytochrome c release ratio,[5],0.66
same,inhibition of aggregation,[6],80.3%
same,glutamate uptake change,[7],2.2%
same,inclusion score,[8],1
same,aggregation suppression score,[9],1.36
same,parasite load remaining,[10],176% (inactive) and 64.4% (inactive)
same,viability,[10],87.7% and 95.6%
same,red/green cell ratio (normalised),[11],0.86 (inactive)
same,normalised cell number,[11]; [20],0.91
same,normalised cell number,[11]; [21],0.79
same,fold change,[12]; [22],0.95 (inactive)
same,fold change,[12]; [23],2.52
same,cell count,[12]; [24],12500
same,cell count,[12]; [25],13100
same,remaining NAD,[13],10 nM (inactive)
same,luciferase signal,[14],44 AU (inactive)
O=C(O)CC(O)(CC(=O)O)C(=O)O,parasite load remaining,[10],61.3% (inactive)
same,viability,[10],186%
same,red/green cell ratio (normalised),[11],1 (inactive)
same,normalised cell number,[11]; [20],1.06
same,normalised cell number,[11]; [21],1.06
same,fold change,[12]; [22],0.829 (inactive)
same,fold change,[12]; [23],6.46
same,cell count,[12]; [24],11100
same,cell count,[12]; [25],13400
same,remaining NAD,[13],10 nM (inactive)
same,luciferase signal,[14],52 AU (inactive)
CC(C)(CO)C(O)C(=O)NCCCO (stereo not given),parasite load remaining,[10],56.4% (inactive)
same,viability,[10],105%
same,red/green cell ratio (normalised),[11],1.08 (inactive) and 0.9 (inactive)
same,normalised cell number,[11]; [20],1.14 and 1.02
same,normalised cell number,[11]; [21],1.23 and 0.92
same,fold change,[12]; [22],0.911 (inactive)
same,fold change,[12]; [23],4.72
same,cell count,[12]; [24],11800
same,cell count,[12]; [25],13000
same,luciferase signal,[14],68 AU (inactive)
CCC1(C)OC(=O)N(C)C1=O (stereo not given),red/green cell ratio (normalised),[11],0.84 (inactive)
same,normalised cell number,[11]; [20],1.08
same,normalised cell number,[11]; [21],0.91
same,fold change,[12]; [22],0.92 (inactive)
same,fold change,[12]; [23],0.865
same,cell count,[12]; [24],7860
same,cell count,[12]; [25],8540
same,remaining NAD,[13],10 nM (inactive)
same,luciferase signal,[14],16 AU (inactive)
CCCCC(CC)CCC(CC(C)C)OS(=O)(=O)O (stereo not given),red/green cell ratio (normalised),[11],0.93 (inactive)
same,normalised cell number,[11]; [20],1.15
same,normalised cell number,[11]; [21],1.07
same,fold change,[12]; [22],0.913 (inactive)
same,fold change,[12]; [23],0.896
same,cell count,[12]; [24],8490
same,cell count,[12]; [25],9300
same,remaining NAD,[13],10 nM (inactive)
COc1cc(/C=C/C(=O)N2CCC=CC2=O)cc(OC)c1OC,parasite load remaining,[10],-9.42% (inactive) and 36.9% (inactive)
same,viability,[10],36.5% and 76.3%
same,red/green cell ratio (normalised),[11],1.8 (active)
same,normalised cell number,[11]; [20],0.39
same,normalised cell number,[11]; [21],0.7
same,fold change,[12]; [22],0.965 (inactive)
same,fold change,[12]; [23],1.26
same,cell count,[12]; [24],3400
same,cell count,[12]; [25],3530
same,luciferase signal,[14],460 AU (active)
C#C[C@]1(O)CCC2C3CCc4cc(O)ccc4C3CC[C@@]21C (stereo not given in full),inhibition,[1],15.5%
same,pEC50,[15],3.89
same,inhibition,[15],58.5% (active)
same,score,[2],0.67
same,rescue above control,[4],-11.3
same,cytochrome c release ratio,[5],1.15
same,inhibition of aggregation,[6],38.1%
same,glutamate uptake change,[7],-12.7%
same,aggregation suppression score,[9],0.484
same,parasite load remaining,[10],88.3% (inactive) and 66.4% (inactive)
same,viability,[10],76.2% and 99.2%
same,red/green cell ratio (normalised),[11],0.98 (inactive)
same,normalised cell number,[11]; [20],1.1
same,normalised cell number,[11]; [21],1.07
same,fold change,[12]; [22],1.12 (inactive) and 1.01 (inactive)
same,fold change,[12]; [23],1.15 and 1.03
same,cell count,[12]; [24],5370 and 6100
same,cell count,[12]; [25],4780 and 6050
same,z-score,[16],-0.545 (inactive)
C[C@]12C=CC(=O)C=C1CCC1C2[C@@H](O)C[C@@]2(C)C1CC[C@]2(O)C(=O)CO (stereo not given in full),inhibition,[1],12%
same,score,[2],1.21
same,protection,[3],55% (active)
same,rescue above control,[4],1.9
same,cytochrome c release ratio,[5],1.29
same,inhibition of aggregation,[6],70.5%
same,glutamate uptake change,[7],9.97%
same,inclusion score,[8],2
same,aggregation suppression score,[9],1.27
same,parasite load remaining,[10],115% (inactive) and 54.5% (inactive)
same,viability,[10],73.3% and 82.9%
same,red/green cell ratio (normalised),[11],1.37 (inactive)
same,normalised cell number,[11]; [20],1.03
same,normalised cell number,[11]; [21],1.41
same,fold change,[12]; [22],0.848 (inactive)
same,fold change,[12]; [23],2.13
same,cell count,[12]; [24],6630
same,cell count,[12]; [25],7820
CC(=O)Nc1ccc(S(=O)(=O)c2ccc(NC(C)=O)cc2)cc1,parasite load remaining,[10],52.4% (inactive)
same,viability,[10],147%
same,red/green cell ratio (normalised),[11],0.78 (inactive)
same,normalised cell number,[11]; [20],1.22
same,normalised cell number,[11]; [21],0.95
same,fold change,[12]; [22],0.909 (inactive)
same,fold change,[12]; [23],4.36
same,cell count,[12]; [24],10600
same,cell count,[12]; [25],11700
same,remaining NAD,[13],25 nM (inactive)
same,luciferase signal,[14],44 AU (inactive)
FC(F)(Cl)C(F)(F)Cl,red/green cell ratio (normalised),[11],1.02 (inactive)
same,normalised cell number,[11]; [20],0.91
same,normalised cell number,[11]; [21],0.93
same,fold change,[12]; [22],0.926 (inactive)
same,fold change,[12]; [23],0.734
same,cell count,[12]; [24],9510
same,cell count,[12]; [25],10300
same,remaining NAD,[13],10 nM (inactive)
CO/N=C(/C(=O)N[C@@H]1C(=O)N2C(C(=O)O)=C(COC(C)=O)CS[C@H]12)c1csc(N)n1,inhibition,[1],6.49%
same,score,[2],1.38
same,rescue above control,[4],2.83
same,cytochrome c release ratio,[5],1.43
same,inhibition of aggregation,[6],86.2%
same,normalised LDH release,[17],0.958
same,glutamate uptake change,[7],-17.6%
same,inclusion score,[8],2
same,aggregation suppression score,[9],1.39
same,parasite load remaining,[10],84.7% (inactive) and 61.2% (inactive)
same,viability,[10],73.5% and 100%
same,inhibition,[18],6% (inactive)
same,fluorescence ratio (interference),[19],1 (inactive)
same,red/green cell ratio (normalised),[11],1.18 (inactive)
same,normalised cell number,[11]; [20],1.15
same,normalised cell number,[11]; [21],1.35
same,fold change,[12]; [22],0.913 (inactive)
same,fold change,[12]; [23],1.26
same,cell count,[12]; [24],11200
same,cell count,[12]; [25],12300
CC1(C)C(C=C(Cl)Cl)C1C(=O)OCc1cccc(Oc2ccccc2)c1 (stereo not given),red/green cell ratio (normalised),[11],0.81 (inactive)
same,normalised cell number,[11]; [20],1.23
same,normalised cell number,[11]; [21],1
same,fold change,[12]; [22],0.928 (inactive)
same,fold change,[12]; [23],0.968
same,cell count,[12]; [24],8290
same,cell count,[12]; [25],8930
same,remaining NAD,[13],10 nM (inactive)
OC[C@H]1O[C@H](O[C@]2(CCl)O[C@H](CCl)[C@@H](O)[C@@H]2O)[C@H](O)[C@@H](O)[C@H]1Cl,parasite load remaining,[10],60.8% (inactive)
same,viability,[10],98.6%
same,red/green cell ratio (normalised),[11],0.96 (inactive)
same,normalised cell number,[11]; [20],1.1
same,normalised cell number,[11]; [21],1.05
same,fold change,[12]; [22],0.909 (inactive)
same,fold change,[12]; [23],4.93
same,cell count,[12]; [24],12300
same,cell count,[12]; [25],13500
same,remaining NAD,[13],10 nM (inactive)
same,luciferase signal,[14],68 AU (inactive)
COc1ccc(C[C@H](N)C(=O)N[C@@H]2[C@@H](CO)OC(n3cnc4c(N(C)C)ncnc43)[C@@H]2O)cc1 (stereo not given in full),inhibition,[1],52.2%
same,score,[2],1.68
same,rescue above control,[4],-10.3
same,cytochrome c release ratio,[5],1.17
same,inhibition of aggregation,[6],54%
same,normalised LDH release,[17],1
same,glutamate uptake change,[7],15.3%
same,aggregation suppression score,[9],1.32
same,parasite load remaining,[10],54.7% (inactive) and 3.3% (inactive)
same,viability,[10],40.9% and 70.7%
same,red/green cell ratio (normalised),[11],1 (inactive)
same,normalised cell number,[11]; [20],0.94
same,normalised cell number,[11]; [21],0.94
same,fold change,[12]; [22],1.05 (inactive)
same,fold change,[12]; [23],1.45
same,cell count,[12]; [24],385
same,cell count,[12]; [25],366
